Reference: PubChem BioAssay (NCI)
The panel holds about 79,000 compounds, 15% with a hit somewhere; the sample as a whole holds those more often. Rule as the data show it: active = growth inhibition above about 70%; inactive = the rest.

What was measured:
[1] = NCI Yeast Anticancer Drug Screen. Data for the rad50 strain (AID 155);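 also: 0% = growth of vehicle-only cultures of the same strain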; settings: S. cerevisiae rad50 strain growth inhibition; at 50.0 µM; stronger effect = higher value
Summary of the method: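 Yeast carrying a defined DNA repair defect were exposed to test compounds, and growth was compared with vehicle-treated controls to give percent inhibition.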

[2] = NCI Yeast Anticancer Drug Screen. Data for the mec2-1 strain (AID 157); settings: S. cerevisiae mec2-1 strain, at 50.0 µM, stronger effect = higher value
Summary of the method: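 Using mec2-1 yeast: add compound, measure growth, express inhibition versus vehicle-treated cultures.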

[3] = NCI Yeast Anticancer Drug Screen. Data for the sgs1 mgt1 strain (AID 161);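 also: 0% = growth of cultures given vehicle only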; settings: S. cerevisiae sgs1 mgt1 strain, at 50.0 µM, stronger effect = higher value
Summary of the method: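 Compounds are added to genetically altered yeast, and growth is compared with cultures given vehicle alone to give percent inhibition.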

[4] = NCI Yeast Anticancer Drug Screen. Data for the cln2 rad14 strain (AID 165);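 also: 0% = growth equal to vehicle treated cultures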; settings: S. cerevisiae cln2 rad14 strain, at 50.0 µM, stronger effect = higher value
Summary of the method: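 Yeast strain cln2 rad14, bearing defects in cell cycle control and DNA repair, serves as the test system; values reflect growth inhibition compared with vehicle.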

[5] = NCI Yeast Anticancer Drug Screen. Data for the bub3 strain (AID 167); settings: S. cerevisiae bub3 mutant strain, at 50.0 µM, stronger effect = higher value
Summary of the method: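 Compounds were applied to a genetically altered yeast strain carrying a cell-cycle control defect. Growth inhibition was scored against vehicle-treated controls.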

[6] = NCI Yeast Anticancer Drug Screen. Data for the mlh1 rad18 strain (AID 175); settings: S. cerevisiae mlh1 rad18 strain growth inhibition; at 50.0 µM; stronger effect = higher value
Summary of the method: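 Steps: expose repair-defective yeast to compound; measure growth; express inhibition against vehicle-treated controls.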

Measured: growth inhibition

Cc1ccc(S(=O)(=O)N(CCOS(C)(=O)=O)CCOS(C)(=O)=O)cc1
inactive: [1] 12.3% | [2] -13.2% | [3] -0.8% | [4] -2.1% | [5] 9.45% | [6] 5.25%

O=C(NNC(=O)c1ccc2ccccc2c1)c1cccc(Br)c1
inactive: [1] -21.1% | [2] -20.6% | [3] -6.55% | [4] 10.1% | [5] -5.6% | [6] -7.95%

Cc1ccc(S(=O)(=O)Nn2c(O)c(C#N)c(-c3ccc(Cl)cc3)c(C#N)c2=O)cc1
inactive: [1] 1.3% | [2] 20.3% | [3] 11.2% | [4] 11.5% | [5] 15.5% | [6] 32.3%

CCOC(=O)c1c[nH]c2ccccc2c1=O
inactive: [1] 1.65% | [2] -8.95% | [3] -0.35% | [4] -16% | [5] -7.9% | [6] 2.2%
